The sample as a whole holds a higher share of hits than the screen did.
FECH block = inhibitors of human ferrochelatase, primary screen, biochemical, purified FECH, Ni-mesoporphyrin absorbance. AID 1671448, 2021. calls only at 10 µM (by protocol). 20,000 compounds, 3.3% hits. Ni-mesoporphyrin absorbance 550 nm;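 active = enzyme reaction rate more than 3 SD below the solvent-only control wells on the same plate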;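 also: lower slope than DMSO wells means FECH inhibition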
Target sequence (P22830 whole entry, looked up): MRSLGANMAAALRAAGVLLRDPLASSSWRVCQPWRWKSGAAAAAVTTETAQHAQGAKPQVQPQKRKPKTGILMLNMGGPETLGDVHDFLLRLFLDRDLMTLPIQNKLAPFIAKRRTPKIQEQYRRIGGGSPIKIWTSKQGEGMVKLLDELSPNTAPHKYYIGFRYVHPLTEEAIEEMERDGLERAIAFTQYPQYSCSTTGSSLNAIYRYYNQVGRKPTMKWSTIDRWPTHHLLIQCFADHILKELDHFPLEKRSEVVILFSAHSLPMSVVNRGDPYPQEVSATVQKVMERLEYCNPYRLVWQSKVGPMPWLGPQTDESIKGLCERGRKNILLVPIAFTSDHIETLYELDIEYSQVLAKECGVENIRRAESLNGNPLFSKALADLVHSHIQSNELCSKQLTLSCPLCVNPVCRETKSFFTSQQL
Active calls of the source: *; i = inactive; + = active, no number.

SMILES	FECH block
CCn1nc(C)c(CNC(=O)CN2CCC(C)=N2)c1C	i
O=C(CN1CCN(Cc2ccccc2Cl)S1(=O)=O)Nc1ccc(F)cc1	i
CCC1=C(c2ccc(OC)cc2)S(=O)(=O)N(CC(=O)Nc2c(C)cccc2CC)C1=O	i
COc1cccc(Cn2c(CNS(=O)(=O)c3cccc([N+](=O)[O-])c3)nc3cccnc32)c1	i
COc1ccc(CCNc2c(-c3ccc4c(c3)CCCC4)c(=O)c2=O)cc1OC	i
CCCNC(=O)Cn1c(=O)n(Cc2ccc(C(=O)NC(C)C)cc2)c(=O)c2cc(OC)c(OC)cc21	i
Cc1ccc(-c2cc(Nc3ccccc3C)nc(C)n2)cc1	i
O=C(O)c1cc(NS(=O)(=O)c2ccc(F)cc2)cnc1N(Cc1ccccc1)Cc1ccccc1	i
CCOc1ccccc1NS(=O)(=O)c1cc(N2C(=O)CCS2(=O)=O)ccc1OC	i
CC(C)n1cnc2nc(CSc3ccccc3NC(=O)Cc3ccccc3)cc(=O)n21	i
CCC1CN(Cc2cnc(-c3ccccn3)nc2)CCN1C(C)C (stereo not drawn)	i
Cc1ccc(CN(C)C(=O)Cn2nnnc2C)o1	i
CC(C)(C)c1ccc(-c2cncnc2)cc1	i
CN(C)C(=O)c1ccc(-c2ccc(COCCN)cc2)cc1	+
CC(C)=CC(=O)NCCC1CN(Cc2cnc(C)nc2)CCO1 (stereo not drawn)	i
CCC(=O)Nc1ccccc1-c1nnc(SCC(=O)Nc2ccccc2Cl)[nH]c1=O	i
Cc1ccc(CN2CCN(Cc3cnc(N4CCOCC4)nc3)CC2=O)cc1	i
CS(=O)(=O)N1CCN(c2cc(-c3cccc(F)c3)ncn2)CC1	i
COc1cc(N2CCN(Cc3ccc(C(C)(C)C)cc3)CC2)nc(N)n1	i
COc1ccc(Cl)cc1S(=O)(=O)N1CCN(c2cc(-c3cccc(F)c3)ncn2)CC1	i
CCCCNC(=O)CC1CCN(S(=O)(=O)c2ccccc2)CC1	i
CC/C=C\CCCN1CCC2(CC1)CNC(=O)C2	i
O=C(NCc1ccccn1)c1nc[nH]c1C(=O)NCc1cccc(C(F)(F)F)c1	+
Cc1cccc(NC(=O)c2nc3ccccc3n(C)c2=O)c1	i
COc1ccc(-c2ccc3nc(CO)[nH]c3c2)cc1Cl	i
SMILES	FECH block
CCCN1CC(NC2CCN(Cc3cccnc3)CC2)CC1=O (stereo not drawn)	i
O=C(NCc1ccccn1)c1nc[nH]c1C(=O)NCc1ccccn1	+
CCc1cc(Sc2ccc(NC(=O)c3cc(OC)cc(OC)c3)cc2)n2ncnc2n1	i
CCc1ccc(S(=O)(=O)N2CCN(Cc3nc4cccnc4n3-c3ccc(F)cc3)CC2)cc1	i
Cc1noc(/C=C/c2ccccc2F)c1S(=O)(=O)N1CCCC(C(=O)Nc2ccc(S(N)(=O)=O)cc2)C1 (stereo not drawn)	i
O=S(=O)(NCCn1c(-c2ccc(F)cc2)nc2cccnc21)c1ccc(Cl)cc1	i
CC(C)NCc1cc(=O)n2[nH]c(NCc3ccccc3)nc2n1	i
Cc1cccc(N(Cc2nc3nc(C)cc(C)n3n2)C(=O)c2ccccc2C)c1	+
Cc1cccc(N(Cc2nc3nc(C)cc(C)n3n2)C(=O)c2ccco2)c1	i
CCc1c(C)nc2ncnn2c1Sc1ccc(NC(=O)Nc2cc(OC)cc(OC)c2)cc1	i
Cc1nn(C)c(C)c1CN(C1CC1)C1Cc2ccccc2C1	i
Cc1cccc(N2CCN(C(=O)c3nc4ccccc4n(C)c3=O)CC2C)c1 (stereo not drawn)	+
COc1ccc(CNc2nc3nc(CN4CCc5ccccc5C4)cc(=O)n3[nH]2)cc1	+
O=C(O)c1[nH]ncc1CN1CCN(c2nsc3ccccc23)CC1	i
CCc1nnsc1C(=O)N1CCC(O)(c2ccc(C)cn2)CC1	i
COc1cccc(OC)c1-c1ccc2nc(CO)[nH]c2c1	+
Cc1ccc(C(C(=O)NCCN2CCCOC2=O)N(C)C)cc1 (stereo not drawn)	+
CSc1nc(-c2ccc(C)cc2)c(C#N)c(N2CCN(CCO)CC2)n1	i
CCc1ccc2c(c1)-c1ccccc1S(=O)(=O)N2CC(=O)Nc1ccccc1OC	i
CCCc1cc(Sc2ccc(NC(=O)c3cccc(OC)c3)cc2)n2ncnc2n1	+
Cc1ccc(C(=O)Nc2nc3n(n2)C(c2ccc(Cl)cc2)C=C(c2ccc(C)cc2)N3)cc1 (stereo not drawn)	+
Cc1cccc(N2CCN(c3ncc(NS(=O)(=O)c4cc(F)ccc4C)cc3C(=O)O)CC2C)c1 (stereo not drawn)	+
CCc1c(C)nc2ncnn2c1Sc1ccc(NC(=O)c2cc(OC)c(OC)c(OC)c2)cc1	i
O=C(NC1CCCC1)N1CCC(n2cnc3cccnc32)CC1	+
CC(C)n1cnc2nc(CSc3ccccc3NC(=O)c3ccc(Br)cc3)cc(=O)n21	i
SMILES	FECH block
Cn1ccn2ncc(C(=O)NCCc3ccccn3)c12	+
O=C(NCCSc1nc2ccccc2o1)[C@@H]1C[C@@H]2C=C[C@H]1C2	i
CCNC(=O)C1CCN(Cc2cc3cc(OC)c(OC)cc3[nH]c2=O)C1 (stereo not drawn)	i
CC(C)(C)c1ccc(-c2nc3nc(CN4CCN(c5ccccc5)CC4)cc(=O)n3[nH]2)cc1	i
COCCNC(=O)c1[nH]cnc1C(=O)NC(C)C	i
CCCCOc1ccc(S(=O)(=O)N2CCN(c3nc(C)cc(N4CCCC4)n3)CC2)cc1	+
COCCC1(C(=O)O)CCCN(c2ccc(-c3ccccc3)nn2)C1 (stereo not drawn)	i
CCN1CCc2c(sc(NC(C)=O)c2-c2nc3ccccc3s2)C1	i
Cc1ccccc1C(=O)N1CCc2c(c(C(=O)NCc3ccccc3)nn2C)C1	i
CCOc1ccccc1C(=O)Nc1ccc(Sc2c(CC)c(C)nc3ncnn23)cc1	+
Cc1ccc(CNC(=O)CN2CCCN(Cc3cccc(C)c3)S2(=O)=O)cc1	i
COCc1nnc(C(=O)N2CC[C@@H](c3sccc3C)[C@H](O)C2)o1	i
CCN(CC)S(=O)(=O)N1CCC(C(=O)Nc2cccc(CCc3nc4ccccc4n3C)c2)CC1	+
O=C1CC2(CCN(C(=O)C/C=C/c3ccccc3)CC2)CN1	i
CCOc1ccc(N(Cc2nc3nc(C)cc(C)n3n2)C(=O)c2ccc(F)cc2)cc1	i
CCC(=O)Nc1ccccc1-c1nnc(SCC(=O)Nc2ccc(C)cc2C)[nH]c1=O	i
CCCC(NC(=O)Cc1cc(C)no1)c1cccs1 (stereo not drawn)	i
CCN(C(=O)c1coc(COc2ccc(OC)cc2)n1)[C@H]1COC[C@@H]1O	i
COc1ccc(NC(=O)COc2cc(C)nc(-c3ccc(C)cc3)n2)cc1OC	i
CCCN(CCC)c1ncc(NS(=O)(=O)c2cccc(Cl)c2C)cc1C(=O)O	i
CCOc1ccccc1CNS(=O)(=O)c1ccc2c(c1)NC(=O)CC(=O)N2	i
NC(=O)C1(N2CCCCC2)CCN(c2ncnc3sc4c(c23)CCNC4)CC1	i
COc1ccc(Cn2c(CNS(=O)(=O)c3ccc(Cl)cc3)nc3cccnc32)cc1	i
Cc1ccc(C)c(NS(=O)(=O)c2cc(C(=O)N3CCCC3)cs2)c1	+
COCc1nc2cccnc2n1C1CCN(S(=O)(=O)c2ccc(Br)cc2)CC1	i
CC(C)NC(=O)CN1c2ccc(Br)cc2-c2ccccc2S1(=O)=O	+
